Measured values published in the supplement of paper PMC6555819.

Key:
Test in all cases: PBM binding z-score (relative to random genomic background probes); higher = stronger binding; sequences stand for … in GC…GCGATTGACAGCGTAGAATGAAGG
[1] = tested on: RARb homodimer (NR concentration 270 nM)
Summary of the method: (§1)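 Ligand-free nuclear receptor dimers were bound for 1 h to custom Agilent 4×180K protein-binding microarrays. Detection used antibodies against each partner (one per run). Binding z-scores rest on regression-normalized fluorescence, with random background probes as the reference.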

[2] = tested on: RARg:RXRa (NR concentration 270 nM, RXRa partner concentration 90 nM)
Summary of the method: as §1

[3] = tested on: RARg homodimer (NR concentration 270 nM)
Summary of the method: as §1

[4] = tested on: RXRa DBDmut IVT, anti-RXR (DBD mutation: RXRa K156A/R161A, NR concentration 90 nM)
Summary of the method: as §1

[5] = tested on: RXRa homodimer (NR concentration 180 nM)
Summary of the method: as §1

[6] = tested on: THRa:RXRa (NR concentration 90 nM, RXRa partner concentration 90 nM)
Summary of the method: as §1

[7] = tested on: THRa homodimer (NR concentration 90 nM)
Summary of the method: as §1

[8] = tested on: VDR homodimer (NR concentration 270 nM)
Summary of the method: as §1

TCATATAGGTAATACAGGAGAAAGTCGGCATCTA
PBM binding z-score [1]: -0.136
PBM binding z-score [2]: 0.519
PBM binding z-score [3]: 0.598
PBM binding z-score [4]: 1.48
PBM binding z-score [5]: 0.686
PBM binding z-score [6]: 0.0311
PBM binding z-score [7]: 0.0486
PBM binding z-score [8]: 0.233

CCGACTGGGGCATAAGTTTACCATAAGCCAGCCC
PBM binding z-score [1]: 0.519
PBM binding z-score [2]: 0.0613
PBM binding z-score [3]: 0.233
PBM binding z-score [4]: 0.17
PBM binding z-score [5]: -0.0212
PBM binding z-score [6]: -0.345
PBM binding z-score [7]: -0.433
PBM binding z-score [8]: -0.134

GGAACGAGGGCATTTGAGTTGATAGCATGGCGAT
PBM binding z-score [1]: 0.691
PBM binding z-score [2]: 1.17
PBM binding z-score [3]: 1.29
PBM binding z-score [4]: 3.42
PBM binding z-score [5]: 0.881
PBM binding z-score [6]: 3.57
PBM binding z-score [7]: -0.202
PBM binding z-score [8]: 3.57

CTCGAAATGTCGGTTGAGGTGAGTATACGGATAA
PBM binding z-score [1]: 0.344
PBM binding z-score [2]: 0.0589
PBM binding z-score [3]: 0.341
PBM binding z-score [4]: 0.0185
PBM binding z-score [5]: 0.114
PBM binding z-score [6]: 3.31
PBM binding z-score [7]: 1.36
PBM binding z-score [8]: 0.263

GGAACGAGGGCAAAGTTGATAGAATCTGTCGACG
PBM binding z-score [1]: 1.19
PBM binding z-score [2]: 2.18
PBM binding z-score [3]: 1.77
PBM binding z-score [4]: 2.54
PBM binding z-score [5]: 2.06
PBM binding z-score [6]: 1.39
PBM binding z-score [7]: -0.286
PBM binding z-score [8]: 1.42

AGTCAAAGTTCACTAGGTAACATAAGATTCAGCT
PBM binding z-score [1]: 3.84
PBM binding z-score [2]: 4.96
PBM binding z-score [3]: 5.9
PBM binding z-score [4]: 4.29
PBM binding z-score [5]: 3.76
PBM binding z-score [6]: 2.08
PBM binding z-score [7]: 0.138
PBM binding z-score [8]: 4.22

CCTGCTAGGTCAGGGTCAGCTAATCTACAGTATG
PBM binding z-score [1]: 4.16
PBM binding z-score [2]: 4.45
PBM binding z-score [3]: 5.23
PBM binding z-score [4]: 1.37
PBM binding z-score [5]: 4.03
PBM binding z-score [6]: 3.48
PBM binding z-score [7]: 1.81
PBM binding z-score [8]: 1.01

TCATATAGGTAAAAGGTGATAGTCGGTGTGGTAA
PBM binding z-score [1]: 1.15
PBM binding z-score [2]: 0.851
PBM binding z-score [3]: 0.577
PBM binding z-score [4]: 1.76
PBM binding z-score [5]: 1.86
PBM binding z-score [6]: 0.901
PBM binding z-score [7]: 0.434
PBM binding z-score [8]: 0.283

TCGAGTAGGTTACCAATGGGCCATTCAGCTTTCT
PBM binding z-score [1]: 0.543
PBM binding z-score [2]: 0.598
PBM binding z-score [3]: 0.337
PBM binding z-score [4]: 0.37
PBM binding z-score [5]: 0.688
PBM binding z-score [6]: 0.184
PBM binding z-score [7]: -0.731
PBM binding z-score [8]: -0.805

ATCGAAAGGTCGAGGTGTGTATAGAGAAAGGGAA
PBM binding z-score [1]: 2.82
PBM binding z-score [2]: 4.23
PBM binding z-score [3]: 4.18
PBM binding z-score [4]: 0.84
PBM binding z-score [5]: 4.06
PBM binding z-score [6]: 2.05
PBM binding z-score [7]: 0.277
PBM binding z-score [8]: 0.444

CCAGACAGGTGAGCAGGTAACTCAGCCTCGATTA
PBM binding z-score [1]: 0.399
PBM binding z-score [2]: 0.113
PBM binding z-score [3]: 0.308
PBM binding z-score [4]: -0.0126
PBM binding z-score [5]: -0.115
PBM binding z-score [6]: 0.218
PBM binding z-score [7]: 0.165
PBM binding z-score [8]: -0.319

CCGTACGGGTCACTGACAGGTTATAGCATTTGGA
PBM binding z-score [1]: 3.2
PBM binding z-score [2]: 6.14
PBM binding z-score [3]: 4.89
PBM binding z-score [4]: 1.07
PBM binding z-score [5]: 5.53
PBM binding z-score [6]: 2.97
PBM binding z-score [7]: -0.108
PBM binding z-score [8]: 0.766

GGAACGAGGGCATCCGAGTTGATAGCATGGCGAT
PBM binding z-score [1]: 0.756
PBM binding z-score [2]: 1.28
PBM binding z-score [3]: 1.71
PBM binding z-score [4]: 2.26
PBM binding z-score [5]: 0.974
PBM binding z-score [6]: 3.08
PBM binding z-score [7]: -0.359
PBM binding z-score [8]: 2.33

AGAATGAGGTTATACGTAGATCACGGAAGAAAGT
PBM binding z-score [1]: 0.646
PBM binding z-score [2]: 1.96
PBM binding z-score [3]: 1.21
PBM binding z-score [4]: 2
PBM binding z-score [5]: 2.38
PBM binding z-score [6]: 2.11
PBM binding z-score [7]: 0.348
PBM binding z-score [8]: 0.934

CGTCCAAGGTCCGAGAGGTCAGTGAATGCCGAGT
PBM binding z-score [1]: 3.86
PBM binding z-score [2]: 3.1
PBM binding z-score [3]: 3.53
PBM binding z-score [4]: 1.19
PBM binding z-score [5]: 2.4
PBM binding z-score [6]: 2.67
PBM binding z-score [7]: 1.18
PBM binding z-score [8]: 2.95
